A selection: hits, their analogues and other compounds. The true share with any hit is near 12%.
HP1b binding inh = blocks HP1-beta chromodomain binding to methylated histone tails; P83916; AlphaScreen HP1-beta / biotin-H3K9me3 peptide binding; Potency, µM (doses to about 114 µM), inactives show top-dose activity change, negative = inhibition, usual class: inhibitors; hit rate 0.56% among 390,000; AID 540317; further: nearly all actives have a fitted effect of over 70% in size
Target sequence (P83916 whole entry, looked up): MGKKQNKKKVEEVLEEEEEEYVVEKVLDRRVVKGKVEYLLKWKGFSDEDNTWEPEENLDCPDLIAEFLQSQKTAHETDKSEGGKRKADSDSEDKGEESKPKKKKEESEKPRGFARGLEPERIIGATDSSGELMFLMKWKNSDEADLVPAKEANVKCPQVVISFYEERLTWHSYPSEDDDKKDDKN
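Compound inhibition of the preformed complex between 50 nM HP1-beta and 50 nM biotinylated H3K9me3 peptide was read by AlphaScreen. Buffer was PBS pH 7.4 with 0.01% Tween-20. Incubations ran 30 min at room temperature, with 10 ug/mL donor/acceptor beads.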
BAZ2B inh = inhibitors of human BAZ2B bromodomain | AlphaScreen BAZ2B-H3K14Ac peptide displacement | Potency, µM (highest dose often 114 µM), without a hit: at the highest dose activity change, negative = inhibition, actives largely listed as inhibitors | hit rate 4.4% among 360,000 | AID 504333; further: on the % scale 0 is the no-effect control and ±100 the full control effect; nearly all actives have a fitted effect of over 60% in size
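Protein-peptide AlphaScreen: BAZ2B 50 nM, b-H3K14Ac 50 nM, 1x PBS pH 7.4 + 0.01% Tween-20. Preincubation 30 min RT; cpd 30 min RT (top 110 uM); beads 20 min RT, light-protected.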
Sfp PPTase inh = inhibitors of Bacillus subtilis Sfp phosphopantetheinyl transferase; AID 1490; Biochemical Sfp PPTase activity, qHTS; Q9F4F7; Potency, µM, for inactives: largest response in the series, negative = inhibition, usual class: inhibitors; hit rate 3.5% among 310,000;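 further: the enzyme is Sfp with the accession as filed and its product quenches rhodamine fluorescence; 0% = enzyme reaction without inhibitor and -100% = no enzyme wells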
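Reaction rates are the 30-min fluorescence difference (ex 525, em 598 nm) in wells containing 15 nM Sfp, 5 uM rhodamine-CoA and 12.5 uM BHQ-2-YbbR at pH 7.6 with 10 mM MgCl2.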
G9a block = inhibitors of human histone lysine methyltransferase G9a; Potency, µM (series often up to 102 µM), inactives show at the highest dose activity, negative = inhibition, most hits filed as inhibitors; hit rate 8.8% among 350,000; G9a H3K9 monomethylation, AlphaScreen, 2 h; Q96KQ7; further: on the % scale 0 is the no-effect control and ±100 the full control effect; nearly all actives have a fitted effect of over 75% in size
Target sequence (Q96KQ7 913-1193 limits assumed): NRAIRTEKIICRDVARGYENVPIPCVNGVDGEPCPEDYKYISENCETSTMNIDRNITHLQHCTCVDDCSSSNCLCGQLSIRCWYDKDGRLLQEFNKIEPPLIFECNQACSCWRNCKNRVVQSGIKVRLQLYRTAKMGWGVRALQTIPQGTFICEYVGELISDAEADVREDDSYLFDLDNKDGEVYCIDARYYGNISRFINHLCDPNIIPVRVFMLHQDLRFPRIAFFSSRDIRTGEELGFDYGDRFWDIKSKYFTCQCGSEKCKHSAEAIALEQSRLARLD
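Methyltransferase reactions run at room temperature for 2 h (20 nM enzyme, 500 nM biotin-H3K9 peptide, 20 uM SAM) after a 15 min compound preincubation; product detected by AlphaScreen beads and anti-H3K9me1 antibody.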
PLK1 PBD block = inhibitors of human PLK1 polo-box domain binding; Plk1 PBD binding of FITC phosphopeptide, fluorescence polarization; Potency, µM, without a hit: max response, negative = inhibition, usual class: inhibitors; P53350; hit rate 2.8% among 360,000; further: series mostly up to about 57 µM; on the % scale 0 is the no-effect control and ±100 the full control effect; nearly all actives have a fitted effect of over 65% in size
JMJD2A Tudor = JMJD2A Tudor domain (human) inhibition | hit rate 4.4% among 390,000 | O75164 | AlphaScreen JMJD2A-Tudor / H3K4me3 peptide binding | Potency, µM (series often up to 114 µM), without a hit: at the highest dose activity change, negative = inhibition, most hits filed as inhibitors; further: on the % scale 0 is the no-effect control and ±100 the full control effect; nearly all actives have a fitted effect of over 50% in size
* marks the source's active call; other numbers are inactive results; [ ] = another dose, or the depositor's remark. The call rests on the fitted dose curve; in most records, active means well fitted curve in the direction sought with a large enough effect; inconclusive means small, poorly fitted or top-dose-only effect, or another doubt; inactive means no such curve, though single readings can be large; an effect the other way counts as inactive or inconclusive. Potency means the concentration at half of the fitted maximal effect.

Screening O=C(O)C1CCN(C(=O)c2ccccc2Cl)CC1 returned HP1b binding inh 36%, BAZ2B inh -2%, Sfp PPTase inh 3%, G9a block 3%[59 µM], PLK1 PBD block -3% and JMJD2A Tudor 0%.
CC(C)[C@@H]1Cc2[nH][nH]c(=O)c2[C@H](c2ccc(F)cc2)O1 was read as PLK1 PBD block 24µM*.
For Cc1[nH]c2ccccc2c1C(=O)COC(=O)C1CC(O)CN1S(=O)(=O)c1ccc(Cl)cc1 (stereo unspecified) the results were HP1b binding inh -14%[57 µM], BAZ2B inh 0%, G9a block -14%[59 µM], PLK1 PBD block 150% and JMJD2A Tudor 32µM*.
`CCOc1ccc(CCNC(=O)c2ccc(CS(=O)(=O)Cc3ccccc3Cl)o2)cc1OCC` gave HP1b binding inh 26%, BAZ2B inh inconclusive, G9a block -5%[59 µM] and JMJD2A Tudor -27%.
For COc1ccc(-c2csc(/C(C#N)=C(\O)CSc3nccn3C)n2)cc1OC the results were HP1b binding inh -22%, BAZ2B inh 50µM*, Sfp PPTase inh inconclusive, G9a block 45µM*, PLK1 PBD block -11% and JMJD2A Tudor -35%.
Screening COc1ccc(-c2c3c(=O)n(C)c(=O)n(C)c3cn2Cc2ccccn2)cc1 returned HP1b binding inh 40%, BAZ2B inh 50µM*, Sfp PPTase inh inconclusive, G9a block inconclusive, PLK1 PBD block -23% and JMJD2A Tudor -36%.
For COc1cccc(N2CC(C(=O)Nc3nnc(SCC(=O)N4CCCC4)s3)CC2=O)c1 (stereo unspecified) the results were HP1b binding inh 13%, BAZ2B inh -16%, Sfp PPTase inh -16%, G9a block inconclusive, PLK1 PBD block inconclusive and JMJD2A Tudor -15%.
For Nc1n[nH]c2ccccc12 the results were HP1b binding inh 22%, BAZ2B inh -4%, Sfp PPTase inh 15%, G9a block 0%, PLK1 PBD block -10% and JMJD2A Tudor -13%.
`CCCCC(=O)Nc1nc2c(OC)cc([N+](=O)[O-])cc2s1` gave HP1b binding inh 35%, BAZ2B inh -12%, Sfp PPTase inh 13%, G9a block 0%, PLK1 PBD block -2% and JMJD2A Tudor -18%.
`O=C(CN1CCCC1)Nc1ccc(Cl)cc1C(F)(F)F` gave HP1b binding inh inconclusive, Sfp PPTase inh 2%, G9a block 6%, PLK1 PBD block 24µM* and JMJD2A Tudor inconclusive.
Screening CCOc1ccccc1C(=O)OCC(=O)NCC1CCCCC1 returned HP1b binding inh 17%, BAZ2B inh -3%, G9a block -33%[12.7 µM], PLK1 PBD block -7% and JMJD2A Tudor -15%.
COc1cccc(OC)c1-c1nn2c(-c3cc(-c4ccccc4)n[nH]3)nnc2s1 was read as HP1b binding inh -34%, BAZ2B inh 8.9µM*, Sfp PPTase inh inconclusive, G9a block 3.5µM*, PLK1 PBD block 19% and JMJD2A Tudor 45µM*.
For CC(=O)Nc1ccc(NC(=O)C2CC(=O)Nc3ncnn32)cc1 (stereo unspecified) the results were HP1b binding inh 42%, BAZ2B inh -20%, Sfp PPTase inh 13%, G9a block 8%[12.7 µM], PLK1 PBD block -4% and JMJD2A Tudor -11%.
`COCCN=c1scc(-c2cc(OC)c(OC)c(OC)c2)n1/N=C/c1c(C)[nH]c2ccccc12` gave HP1b binding inh inconclusive, BAZ2B inh 11µM*, Sfp PPTase inh -3%, G9a block inconclusive, PLK1 PBD block 28% and JMJD2A Tudor 20µM*.
Cc1ccc([N+](=O)[O-])cc1NC(=S)NC(=O)c1c(Cl)cnn1C was read as HP1b binding inh 20%, BAZ2B inh -7%, Sfp PPTase inh 45µM*, PLK1 PBD block -3% and JMJD2A Tudor -9%.
Screening CC(C)c1ccc2oc(-c3ccc(NC(=O)c4ncn[nH]4)cc3)nc2c1 returned HP1b binding inh 12%, BAZ2B inh 35µM*, Sfp PPTase inh 15%, G9a block 5%[12.7 µM], PLK1 PBD block -8% and JMJD2A Tudor 40µM*.
Screening O=c1c2c3nc4ccccc4nc3n(-c3ccc4c(c3)OCCO4)c2ncn1CC1CCCO1 (stereo unspecified) returned BAZ2B inh -6%, Sfp PPTase inh -8% and G9a block 6%.
COC(=O)C(Cc1ccccc1)NC(=O)CNC(=O)c1ccccc1OC (stereo unspecified) was read as HP1b binding inh -3%, BAZ2B inh 0%, Sfp PPTase inh 0%, G9a block -6%, PLK1 PBD block -2% and JMJD2A Tudor -11%.
For Cc1cc(C)nc(-n2nc(C)cc2NC(=O)c2cccc(S(=O)(=O)N3CCCCC3)c2)n1 the results were BAZ2B inh -3%, Sfp PPTase inh 4% and G9a block 8.9µM*.
`COc1cc2c(cc1OC)CN(Cc1ccccc1)CC2` gave HP1b binding inh 38%, BAZ2B inh 0%, Sfp PPTase inh -5%, PLK1 PBD block 4% and JMJD2A Tudor -7%.
COc1ccc(CCC(=O)Nc2sccc2C#N)cc1 was read as HP1b binding inh 34%, Sfp PPTase inh -26%, G9a block inconclusive, PLK1 PBD block -9% and JMJD2A Tudor -13%.
Screening COc1ccc(-c2cc(C)no2)cc1S(=O)(=O)NCCc1ccco1 returned HP1b binding inh -30%, BAZ2B inh inconclusive, Sfp PPTase inh 21%, G9a block 7%[0.0925 µM], PLK1 PBD block inconclusive and JMJD2A Tudor 79µM*.
`O=S(=O)(NC1CCCCCCC1)c1ccccc1` gave HP1b binding inh 49%, BAZ2B inh -1%, Sfp PPTase inh 1%, G9a block 58%, PLK1 PBD block -13% and JMJD2A Tudor 4%.
For COc1ccc(N2CCN(C(=O)c3ccccc3NC(=O)c3ccccc3)CC2)cc1 the results were HP1b binding inh -11%, BAZ2B inh -38%, Sfp PPTase inh 2%, G9a block 45µM*, PLK1 PBD block -6% and JMJD2A Tudor -31%.
Cn1c(=O)[nH]c(=O)c2c1nc(SCCO)n2CC(O)COc1ccccc1 (stereo unspecified) was read as HP1b binding inh inconclusive, BAZ2B inh -26%, Sfp PPTase inh 5µM*, G9a block 16µM*, PLK1 PBD block 24µM* and JMJD2A Tudor -21%.
Screening CCCCn1c(=S)[nH]c2cc(S(=O)(=O)N3CCOCC3)ccc21 returned HP1b binding inh 42%, PLK1 PBD block 3% and JMJD2A Tudor inconclusive.
`CCOc1ccccc1CNC(=O)c1ccc(NC(=O)N2CC(C)Sc3ccccc32)cc1` (stereo unspecified) gave HP1b binding inh 10%, BAZ2B inh -18%, G9a block 2%[59 µM] and JMJD2A Tudor -26%.
Screening COc1cc(CNCCNC(=O)c2cccs2)cc(OC)c1OC returned HP1b binding inh -21%, BAZ2B inh 89µM*, Sfp PPTase inh -15%, PLK1 PBD block -2% and JMJD2A Tudor 28µM*.

From PubChem
